Screens (PubChem BioAssay)
Pf Dd2 inh: qHTS Primary assay for Inhibitors of Plasmodium falciparum Dd2 growth in vitro. P. falciparum Dd2 growth, SYBR Green, 72 h. Potency, µM (doses to about 28.9 µM), inactives show top-dose activity, negative = inhibition, most hits filed as inhibitors. 120,000 tested, 4.3% active; active = well fitted inhibition curve with a large enough effect;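 note: plate controls were DMSO vehicle for no effect and reference drug for full effect; nearly all actives have a fitted effect of over 65% in size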
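Infected erythrocytes (Dd2, 0.3% parasitemia, 2.5% hematocrit final) are added to compound in RPMI-1640/Albumax II medium, grown 72 h at 37C in low oxygen, then lysed with saponin/Triton-X containing SYBR Green and read by fluorescence.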
* = called active by the depositor; i = inactive; [ ] = another dose, or the depositor's remark. Many of the other results were omitted from the sample, so hits are more common in it than they were. Potency is the fitted concentration of half-maximal effect.

SMILES	Pf Dd2 inh
O=C(NC1CCN(C(=O)N2CC3CC(C2)[C@H]2CCCC(=O)N2C3)CC1)c1ccoc1 (stereo partly drawn)	i
CC(C)CCN(C)C(C)c1cccs1 (stereo not drawn)	-9.7%[44.1 µM]
COc1ccc(CN2C[C@@H](CO)[C@H](c3nc(C)no3)C2)cc1OC	10.1%
COCCc1noc(C2CN(C(=O)C(C)C)C2)n1	11.0%
O=C(C1CCC1)N1CCn2c(nnc2[C@@H]2C[C@@H](O)CN2Cc2ccccc2)C1	-14.7%
O=C1CCCN1CCCN1C(=O)[C@H]2CN(Cc3cccc(Cl)c3)C[C@H]2C1=O	-3.0%
O=C(c1ccc(Cl)cc1)N1CC2(CCCN2Cc2ccc(Cl)cc2)Cc2ccccc21 (stereo not drawn)	10µM*
COc1ccc(CCNC(=O)C(=O)Nc2ccc(C)c(C)c2)cc1	20.2%
Cc1ccc(C2Cn3nnc(C(=O)N4CCC(C(=O)NCc5ccccc5)CC4)c3CO2)cc1 (stereo not drawn)	-20.6%
CC(=O)c1ccc(N2CCN(S(=O)(=O)c3cc(-c4noc(C)n4)ccc3C)CC2)cc1	13.1%
O=C(N1CCN(C/C=C/c2ccccc2)CC1)C12CNCC1CNC2 (stereo not drawn)	-21.9%
CC(C)NC(=O)C[C@@H]1C[C@H]2O[C@H](CNC(=O)NC3CCCCC3)[C@@H](O)[C@H]2O1	13.9%[44.1 µM]
CN1CC2(CCN(C(=O)Cc3ccc(-n4cnnn4)cc3)CC2)CC1=O	9.1%
O=C1CC2CCN(C(=O)c3ccccc3)CC2CCN1 (stereo not drawn)	20.9%[44.1 µM]
CCOc1cc(C(=O)N2CCC(Cc3nc(-c4ccc(F)cc4)no3)CC2)cc(OCC)c1OCC	-12.6%
COc1ccc(-c2ccnc3nc(-c4ccccc4OC)nn23)c(F)c1	-20.2%
Cc1cccc(CC(=O)Nc2c(C(=O)Nc3cccc(F)c3)oc3ccccc23)c1	i
CCN(C(=O)c1sc2nc3n(c(=O)c2c1C)CCCCC3)c1ccc(OC)cc1	-7.7%
COc1cc(OC(F)(F)F)ccc1C(=O)N1CCC2CC(=O)NCCC2C1 (stereo not drawn)	18.8%
COCCN1C(=O)c2ccccc2C(C(=O)Nc2nncs2)C12CCCCC2 (stereo not drawn)	-21.1%
COc1cc(C2C(C(=O)Nc3ccc(Cl)cc3)=C(C)Nc3nc(SC)nn32)cc(OC)c1OC (stereo not drawn)	-4.6%
CCS(=O)(=O)N1CCCOCCNC(=O)[C@@H]2CCC[C@@H]21	12.4%
CC(C)c1ccc(NC(=O)c2cc3n(n2)CC(c2ccc(Cl)cc2)OC3)cc1 (stereo not drawn)	i
O=C1[C@@H]2C[C@@H](CN2Cc2ccc(Cl)cc2)Oc2ccccc2N1CC1CC1	12.6µM*
CC(=O)Nc1ccccc1-c1nc2ccccc2n(CC(=O)Nc2cccc(C(F)(F)F)c2)c1=O	25.0%
SMILES	Pf Dd2 inh
N#Cc1ccc(C(=O)N2CCCCCNC(=O)[C@@H]3CCC[C@@H]32)cc1	0.0%
COc1ccc(-c2cc(C(F)(F)F)nc(SCCC(=O)Nc3c(C)cccc3C)n2)cc1	-22.6%
O=C(Nc1ccc(F)cc1)c1cccn2cncc12	15.8µM*
O=C(NCCc1ccccc1)c1cnn(-c2ccc(F)cc2)c1-n1cccc1	3.6%
CC1=C[C@@H](CNC(=O)Cn2cnnn2)[C@H](C(C)C)C[C@H]1Cc1nc2ccccc2n1C	10µM*
COc1ccc(OC)c(CNC(=O)c2ccc3c(c2)c(C)c(C)n3C)c1	-17.2%
CCc1ccc2nc(N(CCN(CC)CC)C(=O)c3cccs3)sc2c1	-10.1%
Cc1ccc(C2CCN(C(=O)c3cnn(-c4ccc(C)cc4)c3C3CCN(C(=O)OC(C)(C)C)CC3)C2)cc1 (stereo not drawn)	-24.1%
CC(=O)Nc1cccc(NC(=O)CSc2ccc(-c3sc(-c4ccccc4)nc3C)nn2)c1	8.91µM*
CCc1ccc(C(=O)c2cn(CC(=O)Nc3ccc(Cl)cc3)c3cc4c(cc3c2=O)OCO4)cc1	-28.3%
COc1cccc(C2C(C(=O)Nc3ccc(Cl)cc3)=C(C)Nc3c(C(=O)Nc4ccccc4)cnn32)c1OC (stereo not drawn)	12.6µM*
O=C(CN1CCCCCCC1)N1CCCC2(CCNC2)C1 (stereo not drawn)	7.4%
CN1CC(=O)N(C2CCCNCC2)Cc2c(NC3CCCCC3)ncnc21 (stereo not drawn)	-13.2%
CC(C)CNC(=O)c1cc(C2CC2)nc2onc(C3CCCN3)c12 (stereo not drawn)	-23.5%
CC(=O)N1CCc2nc(C(C)C)nc(-c3ccc(O)cc3)c2CC1	-20.6%[44.1 µM]
COc1cccc(-c2cc3c(=O)n(CC(O)c4cccc(C#N)c4)ccn3n2)c1 (stereo not drawn)	-5.0%
COc1cccc(C(=O)Nc2cc3c(cc2C(=O)c2ccc(C)cc2)OCCO3)c1	4.2%
Cc1cc(C)n(CCC(=O)NCCc2noc(-c3ccccc3)n2)n1	-4.7%
O=C1NCc2ccccc2CC12CCCN2Cc1ccc(O)cc1 (stereo not drawn)	-23.0%
CCn1cc(-c2ccc(C)cc2)cc1C(=O)N1CCN(c2ccccn2)CC1	-33.2%
COc1ccc(C(=O)N2CCC3(CC2)C(=NC2CCCCC2)NC(=O)N3c2cc(F)cc(F)c2)cc1	-24.1%
CC(C)c1nc2c(c(-c3ccc(O)cc3)n1)CCN(Cc1ccc(C(F)(F)F)cc1)CC2	1.78µM*
COc1ccccc1N1CCN(C(=O)CCS(=O)(=O)c2cc(Br)cc3c2N(C(C)=O)CC3)CC1	i
CC1Oc2ccc(NC(=O)c3ccccc3F)cc2CN(Cc2ccccc2F)C1=O (stereo not drawn)	i
O=C(Cn1ccn2nc3c(c2c1=O)CCCC3)NCCCc1ccccc1	i
SMILES	Pf Dd2 inh
CCN1C(=O)CCc2cc(NC(=O)c3cccc(C#N)c3)ccc21	-4.0%
CC(C)C1=NOC2(CCN(Cc3cccc(C(F)(F)F)c3)CC2)C1	-24.0%[44.1 µM]
CC1CCCN(Cc2c(O)ccc3c(=O)c(-c4ccccc4Cl)c(C(F)(F)F)oc23)C1 (stereo not drawn)	0.891µM*
COc1ccc(C(CC(=O)NCCc2ccc(OC)c(OC)c2)c2c[nH]c3ccccc23)c(OC)c1 (stereo not drawn)	11.2µM*
COc1ccccc1N1CCN(C(=O)CN2C(=O)C(c3ccccc3)=NC23CCCC3)CC1	i
O=C1NCN(Cc2ccc(Cl)cc2)C12CCN(Cc1ccccn1)CC2	-15.5%
O=C(c1cccc(OC2CN(C3CCCCCC3)C2)c1)N1CCOCC1	-2.4%
CCc1ccc(C(=O)c2cn(CC(=O)Nc3cc(OC)ccc3OC)c3ccc(C)cc3c2=O)cc1	10µM*
Cc1cccc(-c2nc(SCCCOc3ccc(Cl)c(C)c3)n3[nH]c(=O)cc3n2)c1	i
Cc1nnc(N2CCC(CO)(CN3CCCC3)CC2)c2ccccc12	i
CC(=O)Nc1ccc(CN2CCC3(Cc4ccccc4NC3=O)C2)cc1 (stereo not drawn)	i
COCCOC1CCOC2(CCN(C(=O)c3cc(-c4ccc(F)cc4)n[nH]3)CC2)C1 (stereo not drawn)	11.2µM*
COc1ccc(-c2nc(C)nc3c2CN(C(=O)c2ccc(C(F)(F)F)cc2)CC3)cc1	i
O=C(c1ccc2c(c1)OCO2)N1CCC(Cc2nc(-c3cnccn3)no2)CC1	i
COc1cccc(NC(=O)C2N(C(C)C)C(=O)C23CCCC3)c1 (stereo not drawn)	11.6%
COc1ccc(CN2CCc3nc(C4CC4)nc(-c4ccc(O)cc4)c3CC2)cc1	3.98µM*
